Each structure is given as a SMILES string. Values without a mark were called inactive. No rule for the calls is given here.

The experiment deals with Pantothenate synthetase (Mycobacterium tuberculosis (strain ATCC 25618 / H37Rv)) (UniProt P9WIL5). As to the kind of experiment: Recombinant Mtb pantothenate synthetase (PanC) inhibitors, coupled enzyme, confirmatory (AID 375).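 Also: 0% = full reaction with vehicle and 100% = no enzyme background.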 The conditions noted are these: coupled enzyme assay; at 10 µM, hits give high values.
Chain of Pantothenate synthetase (Mycobacterium tuberculosis (strain ATCC 25618 / H37Rv)) (P9WIL5 whole entry, looked up): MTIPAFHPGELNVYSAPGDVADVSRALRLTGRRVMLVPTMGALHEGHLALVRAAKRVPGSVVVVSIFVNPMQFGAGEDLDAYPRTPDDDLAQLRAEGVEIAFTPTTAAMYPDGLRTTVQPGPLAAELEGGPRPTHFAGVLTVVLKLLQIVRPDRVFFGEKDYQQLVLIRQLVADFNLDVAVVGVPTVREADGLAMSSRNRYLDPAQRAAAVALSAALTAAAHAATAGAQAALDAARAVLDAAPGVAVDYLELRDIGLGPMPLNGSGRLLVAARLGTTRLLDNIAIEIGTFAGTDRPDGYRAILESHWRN
What is called inhibition is the relative decrease from the control value, in per cent. In the case of `O=c1oc2cc(O)ccc2c2oc3cc(O)ccc3c12`, the inhibition was 7%.
As for `Cc1cnc(NC(=O)CSc2nc3ccccc3c(=O)[nH]2)s1`, the inhibition was 3%.
With `Cc1c(C(=O)NCc2ccccn2)oc2ccccc12`, the inhibition is 0%.
Regarding `Cc1cc(NC(=O)CSc2nc(CCC3CCCC3)nc3ccccc23)no1`, the inhibition was 3%.
Regarding `CC(=O)Nc1nc2c(c3c1c(=O)oc1ccccc13)CC(C)CC2` (stereo not given), the inhibition was 0%.
In the case of `Cc1ccccc1Cn1nc(C)c(NC(=O)c2noc3c2CCCC3)c1C` it was 5%.
Regarding `Cc1ccc(-c2nn3c(C)nnc3s2)cc1N`, the inhibition is 0%.
On to `Cc1ccc(-n2ncc3c(=O)[nH]c(SCC(=O)N4CCN(c5ccccc5)CC4)nc32)cc1`, for which the inhibition was 0%.
As to `Cc1ccc(S(=O)(=O)NCC2CCC(C(=O)NCCCN3CCOCC3)CC2)cc1` (stereo not given), the inhibition was 0%.
In the case of `CC1=NC(Nc2nc(C)c3ccccc3n2)=NC(C)(C)C1` it was 0%; in that of `O=C(CCSc1ccccc1)N1CCN(C(=O)c2ccco2)CC1`, 0%; in that of `O=S(=O)(NCCCCCNS(=O)(=O)c1ccccc1)c1ccccc1`, 6%.
In the case of `COc1ccccc1CNC(=O)C1CCC(CNc2c(N3CCOCC3)c(=O)c2=O)CC1` (stereo not given) it was 0%.
In the case of `CCOC(=O)c1ccc(NS(=O)(=O)c2ccc3c(c2)CCCN3C(C)=O)cc1`, the inhibition is 0%.
As to `Cc1noc(C)c1CSc1nc2cc(S(=O)(=O)N3CCOCC3)ccc2o1`, the inhibition was 0%.
In the case of `COc1cccc(NC(=O)C2CCN(c3ncccn3)CC2)c1` it was 2%; in that of `O=C1C(CCS(=O)c2ccccc2)C(=O)N(c2ccccc2)N1c1ccccc1` (stereo not given), 0%; in that of `O=c1c2ccccc2nnn1CSc1nnc2sc3ccccc3n12`, 0%.
Regarding `CCOc1ccc(C(=O)N2CCN(C(=O)c3ccco3)CC2)cc1OCC`, the inhibition was 1%.
Turning to `CCOc1ccccc1NC(=O)CN(c1ccc(C)cc1)S(=O)(=O)c1c(C)noc1C`, the inhibition was 9%.
For `NC(=O)COC(=O)CNC(=O)c1ccc(Cl)cc1`, the inhibition was 0%.
In the case of `Cc1nn(C)c(C)c1NC(=O)CCSc1nc(-c2ccco2)cc(C(F)(F)F)n1` it was 6%.
As for `O=C(COc1ccccc1)Nc1nc2ccccc2[nH]1`, the inhibition was 0%.
Turning to `O=C(O)CCC(=O)Nc1nc(-c2ccccc2)cs1`, the inhibition was 0%.
In the case of `O=C(CSc1nnc2sc3ccccc3n12)c1ccco1` it was 0%; in that of `O=C1C(Cl)=C(N2CCOCC2)C(=O)N1CCc1ccccc1`, 4%; in that of `CCCN(CCC)CCNS(=O)(=O)c1ccc2c(c1)oc(=O)n2C`, 2%.
In the case of `CN(c1ccccc1)S(=O)(=O)c1cc(C(=O)N2CCN(c3ccccn3)CC2)ccc1Cl` it was 0%; in that of `COc1ccc(C(=O)N2CCSC2=S)cc1OC`, 0%; in that of `O=C(CSc1nnc(-c2ccccc2)o1)N1CCN(c2ccccc2)CC1`, 0%.
Consider `Cc1ccc(NC(=O)c2ccco2)c(NC(=O)c2cccs2)c1`, for which the inhibition was 0%.
In the case of `C#CCN1C(=O)C(O)(CC(=O)c2cc(OC)ccc2OC)c2ccccc21` (stereo not given) it was 6%; in that of `CC1(C)CC(=O)C(C#N)=C(NCCCO)C1`, 0%.
As to `CCOc1cc(N2CCOCC2)c(OCC)cc1NC(=O)COC(=O)CCc1c[nH]c2ccccc12`, the inhibition is 0%.
As to `CCOc1ccc(S(=O)(=O)N(C)C)cc1-c1nc2c(C(C)(C)C)nn(C)c2c(=O)[nH]1`, the inhibition is 0%.
As for `CN(C)c1ccc(/C=C/c2ccncc2)cc1`, the inhibition was 1%.
As for `CCN1CCc2c(C#N)c(N3CCCCC3)nc(NCc3ccccc3)c2C1`, the inhibition was 0%.
With `CCN1CCN(c2nc3c(c(=O)[nH]c(=O)n3C)n2CCSc2nc3ccccc3s2)CC1`, the inhibition is 3%.
As for `CC(=O)Nc1ccc(Cl)c(C(N)=O)c1`, the inhibition was 2%.
`O=c1c2c(nc3nc(COc4ccccc4)[nH]n13)CCC2`: the inhibition was 0%.

The record behind these values is PubChem BioAssay.
